Compound activity: PubChem, National Center for Advancing Translational Sciences (NCATS)
Six1-Eya2 inh – blocks human Six1 binding to Eya2; activity change, % (no concentration beside the values); AlphaScreen GST-Six1/His-Eya2 binding, biochemical; active compounds read low; AID 651725; 360,000 tested, 0.56% active; in the data active = activity change below about -65%; inconclusive = mostly about -30% to -63%; note: % is set by controls: 0 for no effect and ±100 for the full control effect
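Compounds are tested against tagged Six1 and Eya2 proteins bridged by glutathione donor and nickel acceptor beads; after a one-hour incubation at 37 °C without light, AlphaScreen emission is recorded.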
RORgamma inh – inhibitors of mouse ROR gamma transcriptional activity; P51450; Drosophila S2 Gal4-RORgamma UAS-luciferase reporter, 20 h; Potency, µM (titrated, usually from 53.6 µM), for the others: top-dose activity change, negative = inhibition, most hits filed as inhibitors; 310,000 tested, 5.4% active; AID 2551; note: potency is the fitted concentration of half-maximal effect; % is set by controls: 0 for no effect and ±100 for the full control effect; nearly all actives have a fitted effect of over 60% in size
Target sequence (P51450 whole entry, looked up, the tested form may be a part): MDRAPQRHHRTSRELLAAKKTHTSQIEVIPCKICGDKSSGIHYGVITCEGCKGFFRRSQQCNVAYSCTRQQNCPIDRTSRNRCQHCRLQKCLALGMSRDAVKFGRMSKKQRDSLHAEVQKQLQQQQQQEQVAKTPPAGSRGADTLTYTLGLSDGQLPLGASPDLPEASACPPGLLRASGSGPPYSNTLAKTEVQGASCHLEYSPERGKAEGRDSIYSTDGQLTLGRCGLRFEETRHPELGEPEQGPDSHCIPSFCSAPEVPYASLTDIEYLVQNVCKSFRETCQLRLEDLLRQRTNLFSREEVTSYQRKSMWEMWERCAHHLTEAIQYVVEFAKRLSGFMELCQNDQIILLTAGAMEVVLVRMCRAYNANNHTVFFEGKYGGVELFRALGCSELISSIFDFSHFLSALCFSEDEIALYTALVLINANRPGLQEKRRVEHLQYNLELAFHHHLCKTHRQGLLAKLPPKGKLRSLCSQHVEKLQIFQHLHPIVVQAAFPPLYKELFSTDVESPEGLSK
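In this cell-based reporter format, copper sulfate (700 uM final) drives Gal4–ROR gamma fusion expression from a metallothionein promoter in Drosophila Schneider cells; compounds preincubated 1 hr, reporter read after 20 hr at ambient temperature.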
p53 reactivation – re-activators of mutant p53; H1299 p53-A138V BP100-luciferase reporter, luminescence, 24 h; Potency, µM (doses to about 92.2 µM), for the others: top-dose activity change, positive = activation, actives largely listed as activators; 320,000 tested, 0.063% active; AID 504706; note: potency is the fitted concentration of half-maximal effect; % of control where 0% means no effect; nearly all actives have a fitted effect of over 45% in size
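p53-null H1299 cells stably carrying temperature-sensitive p53-A138V and a BP100-luciferase reporter were pinned with compounds (4-point, 1:5 series) and held 24 hrs at 37 deg C. Luminescence was read 10 min after detection reagent.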
VP16 counter – inhibits Gal4-VP16 luciferase reporter, ROR gamma counter-screen. Drosophila S2 Gal4-VP16 UAS-luciferase, luminescence, 20 h. Potency, µM (highest dose often 53.6 µM), without a hit: top-dose activity, negative = inhibition, most hits filed as inhibitors. 310,000 tested, 3.5% active;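 note: Gal4-VP16 expression switched on by copper sulfate through the metallothionein promoter; potency is the fitted concentration of half-maximal effect; % is set by controls: 0 for no effect and ±100 for the full control effect; nearly all actives have a fitted effect of over 50% in size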
CtBP-E1A blk – inhibitors of CtBP/E1A interaction | activity change, % (no concentration beside the values) | AlphaScreen GST-E1A/His-CtBP binding, 1536-well; active compounds read low | 340,000 tested, 0.49% active; in the data active = activity change below about -65%; inconclusive = mostly about -30% to -63%; note: % is set by controls: 0 for no effect and ±100 for the full control effect
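Protein mix (5X: 125 nM each GST-E1A, His-CtBP) was incubated with pinned compound 2 h at 37 deg C in dark, in 50 mM Tris pH 8.0 buffer with 300 mM NaCl. Glutathione donor and nickel acceptor beads followed; AlphaScreen signal read after 1 h.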
An asterisk follows results filed as active; ? = inconclusive; nt = no result given; ! = repeats disagree; [ ] = another dose, or the depositor's remark. A selection: hits, their analogues and other compounds. The true share with any hit is near 5.4%. Unless noted, calls come from the whole dose curve; as a rule, active = well fitted curve in the direction sought with a large enough effect; inconclusive = small, poorly fitted or top-dose-only effect, or another doubt; inactive = no such curve, though single readings can be large; an effect the other way counts as inactive or inconclusive.

SMILES | Six1-Eya2 inh | RORgamma inh | p53 reactivation | VP16 counter | CtBP-E1A blk
CCOC(=O)c1c(N/N=C/c2ccncc2)n[nH]c1C | -2 | 23% | 22% | 2% | -10
CCOc1ccc(NC(=O)CSc2nc(=O)n(CCCN3CCOCC3)c3c2CCC3)cc1 | -1 | nt | -2% | nt | 2
CC(C)c1nnc(NC(=O)c2ccc3c(c2)OCO3)s1 | 5 | 6.3µM* | -3% | ? | 9
CC(C)COn1c(=S)[nH]c2ccccc2c1=O | -1 | 2.2µM* | -2% | 10µM* | 2
CCc1nnc(NC(=O)C2Cc3ccccc3CN2S(=O)(=O)c2cccs2)s1 (stereo not drawn) | -22 | -19%[0.365 µM] | ? | nt | -27
O=C(NNC(=S)NC(=O)c1cccs1)c1ccc(NC(=O)c2ccccc2)cc1 | 0 | 4.5µM* | 1% | 6.3µM* | 7
CC(C)C[C@H](NC(=O)c1nc[nH]c1C(=O)N[C@@H](CC(C)C)C(=O)OC(C)(C)C)C(=O)OC(C)(C)C | 1 | ? | 2% | 11µM* | 2
CC1(C)O[C@@H]2C[C@H]3[C@H]4C[C@H](F)C5=CC(=O)CC[C@]5(C)[C@@H]4[C@H](O)C[C@]3(C)[C@]2(C(=O)CO)O1 | nt | -10%[2.98 µM] | nt | -5%[17 µM] | nt
O=C(CCC1CCCCC1)NCCS(=O)(=O)N1CCN(c2ccccc2)CC1 | 22 | nt | 2% | nt | 2
COc1ccc(-c2nnc(CSc3nc4ccccc4c(=O)n3CC3CCCO3)o2)cc1OC (stereo not drawn) | 5 | -10% | -2% | 7% | 2
CC(C)COCc1ccc(O)c2ncccc12 | -79* | 0.71µM* | 7% | 1µM* | -91*
COc1cc(CCNc2ccc3nnc(-c4ccccc4)n3n2)cc(OC)c1OC | -80* | 38% | 0% | -2% | -90*
O=C(NC(=S)NNC(=O)c1ccccc1O)c1cccc([N+](=O)[O-])c1 | -77* | -34% | 2% | -1% | -90*
O=S(=O)(O)c1ccc2c(c1)-c1nc-2nc2[nH]c(nc3nc(nc4[nH]c(n1)c1ccc(S(=O)(=O)O)cc41)-c1ccc(S(=O)(=O)O)cc1-3)c1ccc(S(=O)(=O)O)cc21 | nt | -39% | nt | -24% | nt
O=C(O)c1cccc(-n2cccc2/C=C2/NC(=O)N(c3ccc(Cl)cc3)C2=O)c1 | -76* | 17% | 8% | ? | ?
CC(C)[C@H](/C=C/C[Si](C)(C)C)[C@H](C)C(O)/C=C/CCCOC(=O)C(C)(C)C (stereo partly drawn) | nt | -14% | nt | 1% | nt
Cc1[nH]n(-c2ccccc2)c(=O)c1N=Nc1ccccc1 | ? | 20% | 9% | ? | -27
CC(=O)Oc1c(I)cc(I)cc1C(=O)Nc1ccc(Cl)cc1 | 1 | ? | -10% | ? | -6
COc1ccc2nc(N/C(N)=N/S(C)(=O)=O)nc(C)c2c1 | -1 | -4% | 6% | 5% | 8
O=[N+]([O-])c1ccc(-c2ccc(/C=N/Nc3nc(NCc4ccccc4)nc(N4CCOCC4)n3)o2)cc1 | -3 | 13µM* | 11% | ? | -4
COc1cccc(NC(=O)CSc2nn3c(=O)c(C)nnc3s2)c1 | -77* | -5% | 7% | 2% | -99*
O=C(NC(=S)Nc1ccc2c(c1)OCO2)c1ccccc1 | -16 | 4.5µM* | 24% | ? | -9
Cc1cccc(-n2nc([N+](=O)[O-])c(=NC3CCN(Cc4ccccc4)CC3)n2O)c1 | ? | -35% | 14µM* | 10% | -4
O=C1CCc2cc(S(=O)(=O)NC(Cc3ccccc3)C(=O)NCC3CCCO3)ccc2N1 (stereo not drawn) | 3 | 7.9µM* | -5% | -13% | 2
COc1ccc2cc(-c3[nH]ncc3CN3CCCC3c3nonc3C)ccc2c1 (stereo not drawn) | -4 | 3% | 5% | -5% | -3
SMILES | Six1-Eya2 inh | RORgamma inh | p53 reactivation | VP16 counter | CtBP-E1A blk
Cc1cc(OCc2cc(C(=O)N3CCN(C)C(=O)[C@@H]3C)no2)cc(C)c1Cl | -2 | -34% | -9% | 14µM* | -1
Cc1cc(C)c2cc(C)c(SCC(=O)NCc3ccco3)nc2c1 | -18 | 22% | -3% | -4% | -1
Oc1ccc(Cl)cc1N=Nc1ccccc1 | -17 | 26% | nt | 25% | nt
O=C(CCN1CCN(c2ccccc2)CC1)N/N=C/c1ccc([N+](=O)[O-])o1 | -15 | 18µM* | 8% | -20% | -15
Cc1ccc(CSc2nnc(SCC(=O)N/N=C/c3ccc(C(=O)O)cc3)s2)cc1 | -13 | 5.6µM* | 2% | ? | -5
Clc1cccc(Cl)c1COc1ccccc1CNn1cnnc1 | 7 | -9% | 0% | 8% | 0
CCN(CC)c1ccc(/C=N/NC(=O)CCC(=O)NCc2ccccc2)c(O)c1 | -27 | 3.2µM* | ? | ? | ?
Cc1ccccc1Oc1cc(NC(=O)CCCn2nc(C)c([N+](=O)[O-])c2C)cc([N+](=O)[O-])c1 | -13 | 41%[10 µM] | 8% | -93% | 2
O=C1C=CC(=O)C2=C1C1c3ccccc3C2c2ccccc21 | nt | 10µM* | nt | ? | nt
COc1ccc(NC(=O)c2nc[nH]c2C(=O)N(C)Cc2ccccc2)cc1 | 3 | 7.1µM* | -2% | ? | 1
Cn1c(OCc2cccnc2)nc2c1c(=O)n(Cc1ccccc1)c(=O)n2C | -8 | 11µM* | 0% | 6.3µM* | 4
O=C(NCCc1cccc(Cl)c1)c1ccc(OC2CCN(Cc3ccccn3)CC2)cc1 | -7 | 18µM* | nt | -19% | 0
COc1ccc(N/C=C2\CCc3ccccc3C2=O)cc1 | 5 | 8.9µM* | -9% | ? | 18
CCOCCn1c(CN2CCN(c3ccc(F)cc3)CC2)nc2c1c(=O)n(C)c(=O)n2C | 16 | -3% | 14% | ? | 42
CC1CC(=S)Nc2ccccc2S1 (stereo not drawn) | -2 | ? | -11% | 4µM* | -19
Cc1cc(Cl)ccc1OCC(=O)NC(=S)Nc1ccccc1N1CCOCC1 | -7 | 4.5µM* | -1% | ? | -5
O=C(O)CCC1(c2ccccc2)NC(=O)NC1=O (stereo not drawn) | -8 | 15% | -1% | -2% | 4
CCOC(=O)CSc1nnc(NC(=O)c2ccc3c(c2)OCO3)s1 | 3 | 11µM* | 29% | 16µM* | 3
CCCCCCCCCCOCC(O)CN (stereo not drawn) | nt | -15% | nt | 8% | nt
FC(F)(F)Oc1ccc(NC(=S)Nc2ccc(OC(F)(F)F)cc2)cc1 | 4 | ? | 2% | ? | nt
COC(=O)c1ccc(C(=O)OC)c(NC(=S)N2CCCC(C)C2)c1 (stereo not drawn) | 14 | 7.9µM* | 2% | 7% | 0
O=C(O)c1cccc(/C=C2/C[C@@H]3[C@@H](/C=C/[C@@H](O)C4CCCCC4)[C@H](O)C[C@@H]3O2)c1 | nt | 22% | nt | -9% | nt
Cc1sc2nc[nH]c(=S)c2c1-c1ccccc1 | -14 | 0.28µM* | 0% | 0.63µM* | -8
CNC(=O)NC(=O)COC(=O)CCCSc1nc2ccccc2s1 | -13 | ? | -15% | ? | -1
CCCCC1CCC(C(=O)N(CCCC)c2c(N)n(CCCC)c(=O)[nH]c2=O)CC1 (stereo not drawn) | -12 | -13% | 2% | -9% | 0
